UBC13 polyUb: human UBC13 polyubiquitination inhibition. P61088. UBC13 polyubiquitin chain formation, TR-FRET. inhibition, % at 20 µM. 330,000 compounds, 0.47% hits. AID 485273; in the data active means inhibition above about 45%, passing the limit was not always enough; inconclusive means no clear call, values can overlap the other calls
Target sequence (P61088 whole entry, looked up): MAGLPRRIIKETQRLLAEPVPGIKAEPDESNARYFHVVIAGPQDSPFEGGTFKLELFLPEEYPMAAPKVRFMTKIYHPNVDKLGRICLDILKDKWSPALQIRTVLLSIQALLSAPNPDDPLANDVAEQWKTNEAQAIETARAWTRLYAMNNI
Neddylation inh: inhibitors of human cullin neddylation; P61081+Q13564; TR-FRET cullin neddylation, biochemical; calls only at 25 µM; 360,000 compounds, 0.58% hits; AID 651699; in the data active means inhibition above about 36%
UHRF1 binding: human UHRF1 methylated DNA binding inhibitors. AID 687016. UHRF1 binding to methylated oligo, TR-FRET. 370,000 compounds, 0.75% hits. Q96T88. inhibition, % at 4.4 µM; in the data active means inhibition above about 21%;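 further: UHRF1 SRA domain binding a hemimethylated CpG hairpin DNA probe; 0% = median of test compound wells and 100% = reference inhibitor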
MBD2 inh: blocks human MBD2 binding to methylated DNA. inhibition, % at 4.4 µM. TR-FRET, MBD2 binding to methylated oligonucleotide. 370,000 compounds, 0.31% hits. Q9UBB5; in the data active means inhibition above about 13%
Casp3 counter: counter-screen for UBC13 inhibitors: human caspase-3 inhibition. 1,400 compounds, 4% hits. shares compounds with UBC13 polyUb. Recombinant caspase-3, Caspase-Glo 3/7 luminescence, 60 min. inhibition, % at 20 µM;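 active means mean inhibition across replicates above about 26%, limit read from the data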;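 further: plate controls were DMSO with caspase-3 for no effect and DMSO wells lacking enzyme for full effect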
Target sequence (P42574 whole entry, looked up): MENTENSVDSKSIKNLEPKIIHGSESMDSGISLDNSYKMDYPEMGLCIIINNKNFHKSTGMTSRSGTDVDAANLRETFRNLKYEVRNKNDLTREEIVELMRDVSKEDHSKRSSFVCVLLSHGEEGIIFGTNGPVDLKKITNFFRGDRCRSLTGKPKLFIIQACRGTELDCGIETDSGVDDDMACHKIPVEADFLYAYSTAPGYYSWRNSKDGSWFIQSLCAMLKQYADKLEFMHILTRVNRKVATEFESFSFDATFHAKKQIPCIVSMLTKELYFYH
UBC13 conf: human UBC13 polyubiquitin inhibition, confirmed. shares compounds with UBC13 polyUb. UBC13 polyubiquitination, TR-FRET, biochemical. inhibition, % at 10 µM. 1,400 compounds, 68% hits. AID 488859; in the data active means inhibition above about 45%; inconclusive means no clear call, values can overlap the other calls
* = called active by the depositor; i = inactive; ? = inconclusive; . = not tested or not shown. Shown are actives, neighbours in structure and some others; about 1.8% of the full set was active somewhere.

SMILES | UBC13 polyUb | Neddylation inh | UHRF1 binding | MBD2 inh | Casp3 counter | UBC13 conf
C#CCOCCOCCOCCNc1nc(N2CCN(C(=O)CCCCCCCCCCNC(=O)[C@@H](CCSC)n3cc(CCO)nn3)CC2)nc(N2CCN(C(=O)CCCCCCCCCCNC(=O)[C@H](CCC(=O)O)n3cc(CCCCCN)nn3)CC2)n1 | 102.1* | i | . | . | -0.5 | 77.4*
O=C1c2cccc3cccc(c23)C(=O)N1Cc1cccnc1 | 65.1* | i | -0.7 | -3.7 | -0.1 | 82.9*
CCc1nc(-n2[nH]c(=O)c3ccccc3c2=O)c2c3c(sc2n1)CCCC3 | -7.9 | i | 0.5 | -3.6 | . | .
O=C1c2cccc3cccc(c23)N1Cc1ccc(F)cc1 | 83.0* | . | 2.5 | 5.7 | 3.4 | 95.9*
Cn1c2ccc(Cl)cc2c2nc3ccccc3nc21 | 48.7* | i | -4.9 | -3.0 | 0.1 | 6.6
CCCOc1cccc(OCC(=O)Nc2nc3ccccc3[nH]2)c1 | -5.2 | i | 3.5 | 3.4 | . | .
Cc1nnc2ccc(-c3ccc(NS(=O)(=O)c4ccccc4)cc3)nn12 | 0.5 | i | -4.1 | -1.6 | . | .
Cn1nc(N)c2c(-c3ccc(Cl)cc3)c(C#N)c(N)nc21 | 72.3* | i | -2.6 | -0.8 | 1.2 | 73.0*
C#CCOCCOCCOCCNc1nc(N2CCN(C(=O)CCCCCCCCCCNC(=O)[C@@H](CCSC)n3cc(CCO)nn3)CC2)nc(N2CCN(C(=O)CCCCCCCCCCNC(=O)[C@H](CO)n3cc(CCCCCN)nn3)CC2)n1 | 117.6* | i | . | . | -2.8 | 122.7*
CC[C@H]1CN2CCc3cc(OC)c(OC)cc3C2C[C@@H]1C[C@H]1NCCc2cc(OC)c(OC)cc21 (some centres undefined) | 52.7* | i | 0.0 | -3.9 | 3.2 | 10.5
O=C(c1ccc(Br)o1)N1CCN(c2ccc(F)cc2)CC1 | 6.9 | i | 3.0 | 0.9 | . | .
CC[C@H](C)Cc1cn([C@@H](CCCN=C(NC(=O)OC(C)(C)C)NC(=O)OC(C)(C)C)C(=O)NCCCCCCCCCCC(=O)N2CCN(C(=O)OC(C)(C)C)CC2)nn1 | 53.9* | i | . | . | -2.7 | 26.8
CN(C)CCCN(C(=O)c1ccc(S(=O)(=O)N(C)Cc2ccccc2)cc1)c1nc2cc3c(cc2s1)OCO3 | 90.2* | i | -0.5 | 1.8 | 0.2 | 108.4*
CC(C)CC(C(=O)NC(C)(C)C)N(CC1CCCO1)C(=O)c1snc(C(N)=O)c1N (centres undefined) | 78.4* | i | 1.1 | -0.8 | -3.8 | 80.7*
NC1=NC[C@H](c2ccccc2)N1CCCCC1CCCCC1 | 78.6* | i | -1.6 | -4.0 | -2.9 | 72.2*
CCN1C(N(C)CCc2c[nH]c3ccccc23)=N[C@@H](c2cccc(C(F)(F)F)c2)C(C(=O)OC)=C1C | 59.8* | i | . | . | -0.6 | 49.3*
CC[C@H](C)Cc1cn([C@@H](CCCCN)C(=O)NCCCCCCCCCCC(=O)N2CCNCC2)nn1 | 47.0* | i | 7.4 | 3.3 | 1.9 | 45.0*
CC1CCN(CCCNC(=O)c2ccc3c(=O)n(Cc4ccc(Cl)cc4)c(=S)[nH]c3c2)CC1 | 52.9* | i | 1.8 | 2.7 | 1.6 | 73.1*
O=C(Cc1cccc2ccccc12)NN1C(=O)CSC1=S | -3.5 | i | -1.6 | 0.2 | . | .
CCc1ccc(OCC(=O)NNC(=O)c2cnccn2)c(Br)c1 | 52.6* | i | -0.6 | -3.0 | 3.6 | 41.2
CC1CC(C)CN(CCCNC(=O)c2cc3c(s2)-c2ccccc2OC3)C1 (centres undefined) | 45.0* | i | -3.6 | 6.7 | -2.2 | 54.7*
CC(C)NC(=O)CSc1nc2ccccc2n1CC(=O)N(C(C)C)C(C)C | . | i | 4.5 | 6.5 | . | .
Cc1cc(NC(=O)c2cccc(C)c2[N+](=O)[O-])no1 | 2.9 | i | 0.1 | 1.5 | . | .
C#CCOCCOCCOCCNc1nc(N2CCN(C(=O)CCCCCCCCCCNC(=O)[C@H](CCCCN)n3cc(C)nn3)CC2)nc(N2CCN(C(=O)CCCCCCCCCCNC(=O)[C@@H]([C@H](C)O)n3cc(C)nn3)CC2)n1 | 116.7* | i | . | . | -1.2 | 110.9*
C#CCOCCOCCOCCNc1nc(N2CCN(C(=O)CCCCCCCCCCNC(=O)Cn3cc(CCCCCN)nn3)CC2)nc(N2CCN(C(=O)CCCCCCCCCCNC(=O)Cn3cc(C[C@@H](C)O)nn3)CC2)n1 | 114.1* | i | . | . | -2.0 | 113.7*
SMILES | UBC13 polyUb | Neddylation inh | UHRF1 binding | MBD2 inh | Casp3 counter | UBC13 conf
COc1ccc(-c2cc(C3CCN(c4cc(Cl)nc(N)n4)CC3)[nH]n2)cc1 | 45.8* | i | 3.2 | -4.8 | -0.5 | 45.9*
COc1ccc(S(N)(=O)=O)cc1C(=O)OCC(=O)Nc1sccc1C#N | -9.8 | i | -1.8 | 0.3 | . | .
CCCCN(CC)CCNC(=O)c1cc2c(=O)n(C)c3ccccc3c2n1C | 56.8* | i | 2.2 | -1.2 | -0.9 | 52.8*
C=CCn1c(NC(=O)c2ccc(C)cc2)nc2ccccc21 | 46.5* | i | -1.8 | 4.8 | -7.9 | ?
CCCc1cc(=O)oc2c(C)c(OCC(=O)N3CCC(C(N)=O)CC3)ccc12 | 9.2 | i | -1.1 | 3.7 | . | .
Cc1ccc(NC(=O)c2ccc(NCCN)c([N+](=O)[O-])c2)cc1Cl | 67.3* | i | -5.1 | -3.7 | -2.0 | 82.9*
O=c1c2sccc2[nH]c(=S)n1-c1ccccc1 | 64.6* | i | -0.5 | -1.2 | 1.9 | ?
Cc1ccc(C(=O)N/C(=C\c2cccnc2)C(=O)N2CCCC2)cc1 | 2.7 | i | 2.3 | 0.0 | . | .
COC(=O)C1=C(C)N(Cc2ccccc2)C(=NCc2cc(OC)c(OC)c(OC)c2)N[C@H]1CCc1ccccc1 | 46.7* | i | -3.1 | -2.2 | 4.1 | 39.4
Cn1c2ccc(F)cc2c2nc3ccccc3nc21 | 50.7* | i | -5.9 | -10.3 | 9.2 | 13.6
CCn1cc(C(=O)O)c(=O)c2cc(F)c(N3CCN(C(=S)NC(=O)c4ccc(Br)cc4)CC3)cc21 | -6.4 | i | 1.6 | 4.5 | . | .
Cc1c(/C=N/NC(=O)C2(O)c3ccccc3-c3ccccc32)cnn1C | 4.4 | i | -0.7 | 0.8 | . | .
Cc1ccc2c(c1)c1nc3ccccc3nc1n2C | 52.9* | i | -1.0 | -2.9 | 7.8 | 15.6
c1ccc(C[C@H]2CN=C(Nc3ccccc3)N2CCCC2CCCCC2)cc1 | 48.4* | i | -1.0 | -0.4 | -0.9 | 26.4
CCn1nc(C)c(CNC(=O)CCc2nnc(Cc3c[nH]c4ccccc34)o2)c1C | -1.8 | i | 0.7 | -2.1 | . | .
Cc1ccc(S(=O)(=O)N2CCCC(C(=O)NNCC(=O)Nc3cc(F)ccc3F)C2)cc1 (centres undefined) | 47.8* | i | 2.6 | -0.2 | 2.8 | 33.4
CC(C)C[C@@H](CN1CCC[C@@H]1CN1C(=O)C(=O)NC[C@@H]1Cc1ccccc1)N1C[C@H](Cc2ccccc2)N(CC2CCCCCC2)C(=O)C1=O | . | i | 4.1 | -5.7 | . | .
CCN1CCN(Cc2ccc(NC(=O)c3ccc(C)c(NC(=O)c4cc(-c5ccc(Br)cc5)n[nH]4)c3)cc2C(F)(F)F)CC1 | 71.9* | i | -2.1 | -3.5 | 2.3 | 64.8*
CN1CCN(NC(=O)CN2C(=O)/C(=C/c3ccccc3F)SC2=S)CC1 | -8.4 | . | -0.6 | -2.8 | . | .
CCN(c1cccc(C)c1)S(=O)(=O)c1ccc2c3c(cccc13)C(=O)N2 | 6.5 | i | -4.1 | -2.6 | . | .
Cn1c(=O)cc(SCC(=O)N2CCCC2)c2ccc(Cl)cc21 | 2.5 | i | -3.5 | -0.5 | . | .
COc1cccc(-n2c(SCC(=O)Nc3nccs3)nnc2-c2ccoc2C)c1 | 8.1 | i | 1.4 | -1.1 | . | .

Screens from PubChem BioAssay.
